From PubChem BioAssay
tim23-1 inh: growth inhibitors of tim23-1 mutant yeast, primary screen, luminescence, uHTS; S. cerevisiae tim23-1 growth, BacTiter-Glo luminescence, 24 h; inhibition, % at 20 µM; 330,000 tested, 1.3% active;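 active = growth inhibition of the mutant yeast at or above 50%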;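 also: temperature-sensitive mutant grown at 25 °C; plate controls were DMSO-treated mutant yeast for no effect and medium wells lacking yeast for full effect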
V-ATPase pHluor: regulators of yeast V-ATPase proton pumping, primary screen, pHLuorin cytosolic pH fluorescence | S. cerevisiae | AID 504577, 2011 | response, % at 10 µM | 350,000 tested, 0.37% active; in the data active = response mostly above about 7.3%, no sharp cut-off; inactive = mostly below about 5.4%; also: actives read high
tim10-1 inh: growth inhibitors of tim10-1 mutant yeast, primary screen, luminescence, uHTS | S. cerevisiae tim10-1 ts strain growth, BacTiter-Glo, 24 h | inhibition, % at 20 µM | 330,000 tested, 2.2% active;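 active = inhibition of at least 40%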;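 also: mutant grown at 25 °C; 0% = DMSO wells with yeast and 100% = wells holding no yeast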
TIM10 inh: growth inhibitors of isogenic TIM10 control yeast, primary screen, counter-screen for tim10-1 yeast inhibitor project, luminescence, uHTS; S. cerevisiae TIM10 strain growth, BacTiter-Glo luminescence, 24 h; inhibition, % at 10 µM; 330,000 tested, 1.4% active; AID 463195, 2010;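 active = inhibition of 40% or more at the single tested concentration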;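 also: wild-type TIM10 isogenic control strain grown at permissive 25 °C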
PfHsp90 set2: growth inhibition of PfHsp90-expressing yeast, primary screen, antimalarial PfHsp90 inhibitor project, S. cerevisiae, BacTiter-Glo luminescence, single point, set 2; 310,000 tested, 0.32% active; inhibition, % at 9.4 µM; BacTiter-Glo ATP, 48 h; yeast lacking PDR1 and PDR3 efflux regulators;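 active = every replicate shows inhibition above about 80%, whatever the replicate mean, limit read from the data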;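 also: 0% = DMSO neutral controls and 100% = 20 µM radicicol positive controls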
tim10-1 confirm: growth inhibitors of tim10-1 mutant yeast, confirmation, single concentration, luminescence, S. cerevisiae; S. cerevisiae tim10-1 ts strain growth, BacTiter-Glo, 24 h; shares compounds with tim10-1 inh; 7,400 tested, 56% active; AID 463213, 2010; inhibition, % at 20 µM;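 active = inhibition of yeast growth at or above a set limit in either of two repeat tests at 20 µM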;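 also: tim10-1 mutant grown at permissive 25 °C to find synthetic lethal compounds; 0% = DMSO yeast wells and 100% = medium wells without yeast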
tim10 confirm: growth inhibitors of wild-type TIM10 yeast, confirmation, counter-screen for tim10-1 synthetic lethality project, single concentration, luminescence, S. cerevisiae; shares compounds with TIM10 inh; S. cerevisiae tim10 strain growth, BacTiter-Glo luminescence, 24 h; inhibition, % at 10 µM; 4,600 tested, 63% active; AID 463215, 2010;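 active = inhibition of yeast growth at or above a set limit in either of two replicates at 10 µM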;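 also: this counterscreen used the strain with wild-type TIM10; 0% = yeast with DMSO and 100% = medium wells lacking yeast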
Starred values were filed as active, the others as inactive; nt = no result given. In the library only some 3.7% were active in any assay of this set; here they are far more common.

SMILES	tim23-1 inh	V-ATPase pHluor	tim10-1 inh	TIM10 inh	PfHsp90 set2	tim10-1 confirm	tim10 confirm
FC(F)(F)c1cccc(NC(=S)Nc2cccc(NC(=S)Nc3cccc(C(F)(F)F)c3)n2)c1	44	-1	53*	48*	18	33*	32*
C/C=C/c1ccc2c(c1)O[C@@H](CN(C)C(=O)c1ccc(F)cc1)[C@@H](C)CN([C@H](C)CO)S2(=O)=O	nt	-1	nt	nt	nt	nt	nt
COc1ccc(/C=C/C(=O)Nc2ccc(OC)nc2)cc1	-27	-1	-38	-20	-38	nt	nt
CCOC(=O)C1CCN(S(=O)(=O)c2cccc(-c3cn4cccc(C)c4n3)c2)CC1	39	-4	55*	50*	-7	21	-29
C[C@H](CO)N1C[C@H](C)[C@H](CN(C)Cc2ccncc2)Oc2ncc(Br)cc2C1=O	nt	1	nt	nt	nt	nt	nt
CCOc1ccccc1C(=O)Nc1cc(C(=O)NCC(C)C)ccc1Cl	8	nt	5	23	nt	nt	nt
Oc1cc(NCc2cccnc2)ccc1-c1nc2ccccc2o1	27	-1	47*	55*	nt	27	39*
Cc1ccc(C(=O)N/C(=C\c2ccccc2)C(=O)NCCN2CCOCC2)cc1	7	6	-3	7	-30	nt	nt
COc1cccc(OCC(O)CN2CCN(c3ccccn3)CC2)c1 (configuration not stated)	-2	4	-11	-12	-6	nt	nt
CN(C)S(=O)(=O)Oc1cccc(C(=O)Nc2ccc(Cl)c(Cl)c2)c1	16	-5	57*	49*	4	44*	65*
CC(=O)N1CC2(CC(c3ccccc3C(F)(F)F)=NO2)CN1c1ccc(Cl)cc1 (configuration not stated)	nt	0	nt	nt	nt	nt	nt
Cc1ccc(NC(=O)CSCC(=O)NCCc2ccccn2)c(C)c1	-8	4	-4	-11	3	nt	nt
CCc1ccc(OCC2c3cc(OC)c(OC)cc3CCN2C(=S)NCCOC)cc1 (configuration not stated)	10	0	12	9	-16	nt	nt
COc1ccc(/C(N)=N/OC(=O)c2ccc3c(c2)OCO3)cc1	36	-1	64*	66*	-5	50*	-20
NC(=S)Nc1cccc2cc3ccccc3cc12	44	-5	40*	40*	7	26	32*
CCN(CC)C(=O)c1ccc2c(c1[N+](=O)[O-])C(=O)c1ccccc1C2=O	38	nt	60*	53*	nt	44*	-26
Cc1ccc(NC(=S)NCc2ccc3[nH]c4c(c3c2)CCCC4)cc1	48	-1	47*	46*	-38	29*	30
CCN(CC)c1ncccc1C(=O)NCc1cccs1	-6	2	-14	-8	60	nt	nt
O=C(NNC1=C(C(=O)C(F)(F)F)CCC1)c1ccc(Cl)cc1	50	-2	53*	41*	122*	-16	40*
CC(C)CCC(C(=O)NC(C)c1ccccc1)C(=O)NC(C)c1ccccc1 (configuration not stated)	3	-4	-11	15	-5	nt	nt
S=C(NCCN1CCOCC1)N/N=C/c1cccs1	-3	2	-2	12	-11	nt	nt
CC1Cc2ccccc2N1C(=S)NC(=O)c1ccc(Cl)cc1Cl (configuration not stated)	45	1	44*	50*	-5	46*	-7
COc1ccc(OCC(=O)Nc2ccc(N3CCN(C(=O)c4ccccc4)CC3)c(Cl)c2)cc1	40	1	60*	44*	19	58*	57*
